Reference: PubChem BioAssay (NCI)
The panel holds about 83,000 compounds, 20% with a hit somewhere; the sample as a whole holds those more often.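 Cell lines were cultured in 96-well plates, exposed to a single compound concentration, and assessed for percent growth 48 hours later.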 Values without a mark were called inactive. The source made the active and inactive calls. How the source made its calls: active means growth percent below 10; inactive means the rest.

What was measured:
Assay in all cases: NCI-60 one-dose screen, 48 h (100 = growth as untreated, 0 = no growth, -100 = all killed)
Conditions in all cases: 10 µM unless noted
[1] = tested on: SK-MEL-2 melanoma
[2] = tested on: EKVX NSCLC
[3] = tested on: SN12C renal
[4] = tested on: UO-31 renal
[5] = tested on: TK-10 renal
[6] = tested on: ACHN renal
[7] = tested on: CAKI-1 renal
[8] = tested on: A498 renal
[9] = tested on: CCRF-CEM leukemia
[10] = tested on: MOLT-4 leukemia
[11] = tested on: SR leukemia
[12] = tested on: RPMI-8226 leukemia
[13] = tested on: OVCAR-8 ovarian
[14] = tested on: OVCAR-5 ovarian
[15] = tested on: OVCAR-4 ovarian
[16] = tested on: SK-OV-3 ovarian
[17] = tested on: IGROV1 ovarian
[18] = tested on: OVCAR-3 ovarian
[19] = tested on: HS 578T breast
[20] = tested on: NCI/ADR-RES ovarian

SMILES | growth [1] [%] | growth [2] [%] | growth [3] [%] | growth [4] [%] | growth [5] [%] | growth [6] [%] | growth [7] [%] | growth [8] [%] | growth [9] [%] | growth [10] | growth [11] | growth [12] | growth [13] [%] | growth [14] [%] | growth [15] | growth [16] [%] | growth [17] | growth [18] | growth [19] [%] | growth [20] [%]
CS(=O)(=O)c1ccc(C(=O)N2N=C(c3ccccc3)CC2c2ccc3c(c2)OCO3)cc1 (configuration not stated) | 89.8 | 93.4 | 94.4 | 66.5 | 107 | 107 | 92.5 | 86.2 | 105 | 52.4% | 90.9% | 95.7% | 100 | 100 | 99.3% | 83.7 | 96.2% | 106% | 95.7 | 103
COc1cc(OC)c2sc(-c3ccc(-n4cncc4-c4ccc(OC)c(N)c4)cc3)nc2c1 | 99.6 | 64.5 | 87 | 60.6 | 82.8 | 90.4 | 60.9 | 77.8 | 59.2 | 58.3% | 73.8% | 51.8% | 84.3 | 101 | 78% | 123 | 98.2% | 77.4% | 94.1 | 77.4
C=C(C)[C@@H]1CC[C@]2(C(=O)NC(COC(=O)C(Cl)Cl)(COC(=O)C(Cl)Cl)COC(=O)C(Cl)Cl)CC[C@]3(C)[C@H](CC[C@@H]4[C@@]5(C)CC[C@H](OC(C)=O)C(C)(C)[C@@H]5CC[C@]43C)[C@@H]12 | 76.5 | 57.7 | 37 | 55.4 | 75.8 | 51.1 | 48.4 | 99.5 | 18.3 | 6.2% (active) | 20.4% | 2.68% (active) | 73.6 | 80.7 | 54.5% | 82.1 | 84.3% | 57.5% | 71.5 | 71
NS(=O)(=O)c1ccc(CCn2c(SCC(=O)N/N=C/c3cccnc3)nc3ccccc3c2=O)cc1 | 92 | 96 | 110 | 83.6 | 109 | 102 | 95.6 | 85.5 | 60.3 | 68.8% | 65.3% | 49.7% | 75.1 | 108 | 94.6% | 115 | 104% | 84.7% | – | 105
Cc1ccc(Nc2cccc3ccccc23)cc1 | 93.3 | 101 | 96.6 | 45.5 | 59.7 | 84.8 | 63.3 | 83.3 | 84.8 | 77.3% | 62.1% | 76.5% | 96.2 | 93.2 | 78.9% | 101 | 73.2% | 89.1% | 83.4 | 78.1
CCOCCNc1ccc(S(=O)(=O)c2ccc(N)cc2)cc1N | 111 | 86.6 | 110 | 90.8 | 111 | 106 | 86.7 | 83.2 | 96 | 107% | 115% | 92.9% | 98.7 | 103 | 100% | 105 | 114% | 100% | – | 100
CC(C)CCSc1nc(Nc2ccccc2)c(C#N)c(-c2ccc(F)cc2)n1 | 90.6 | 65.1 | 38.9 | 30 | 20.6 | 13.4 | 55.5 | 40 | 49.3 | 51.5% | 37.4% | 50% | 42.2 | 83.8 | -18% (active) | 67.2 | 33.5% | 28.8% | 49.5 | 56.8
CCn1c(Cc2ccccc2Nc2c(Cl)cccc2Cl)nnc1SCC(=O)Nc1cccc(OC)c1 | 91.5 | 77.7 | 66.6 | 68.6 | 82.8 | 88.7 | 84.6 | 40.9 | 73.1 | 54.3% | 87.1% | 63.2% | 89.8 | 82.9 | 78.7% | 85.4 | 67% | 96% | 72 | 86.1
OCCN(CCO)c1ccc2ccccc2c1 | 87.3 | 102 | 94.2 | 65 | 97.6 | 106 | 97.3 | 110 | 109 | 98.8% | 104% | 110% | 104 | 98.8 | 104% | 98.3 | 93.7% | 103% | 105 | 98.7
COc1cccc(-c2nc3sccn3c2-c2ccnc(NCCN3CCCN(C)S3(=O)=O)n2)c1 | 97.1 | 103 | 64.7 | 73.4 | 120 | 54 | 50.7 | 98.1 | 63.3 | 82.8% | 66.7% | 103% | 98.6 | 102 | 78% | 62.4 | 72.7% | 91.2% | 97.5 | 84.9
CC(C)c1ccc2c(c1)CCC1C2CCCC1(C)NCc1ccccc1 (configuration not stated) | 26.8 | 80.3 | 66.9 | 45.4 | 95 | 90.6 | 63.1 | 91.5 | 48.3 | 39.9% | 0.88% (active) | -35.2% (active) | 91.5 | 53.5 | 67.7% | 86.4 | 84.2% | 80.4% | – | 62.7
Clc1nnc2c3ccccc3ccn12 | 108 | 105 | 109 | 98.8 | 106 | 105 | 93 | 106 | 92.6 | 104% | 106% | 99.6% | 99.1 | 103 | 111% | 95.1 | 113% | 112% | 103 | 112
COc1cc(NCCC2CCCCN2)c2ncccc2c1OC (configuration not stated) | 50.5 | 114 | 81.6 | 65.3 | 104 | 82.9 | 100 | 113 | 47.2 | 43% | 73.8% | 68.2% | 62.7 | 115 | 36.8% | 116 | 4.24% (active) | 4.97% (active) | 86.6 | 81.7
O=C(CC(=O)C(F)(F)C(F)(F)C(F)(F)F)c1cc2ccccc2o1 | 106 | 100 | 103 | 87.5 | 108 | 110 | 94.8 | 125 | 102 | 102% | 101% | 109% | 102 | 103 | 98.6% | 105 | 110% | 106% | 103 | 102
C#C[C@]1(O)CC[C@H]2[C@@H]3CC=C4c5sc(-c6cccc(Br)c6)nc5CC[C@]4(C)[C@H]3CC[C@@]21C | 98.2 | 80.1 | 96.3 | 62.6 | 97.7 | 83.3 | 35 | 71.7 | 61.4 | 58% | 45.6% | 2.09% (active) | 98.7 | 75.5 | 100% | 95.9 | 102% | 101% | 69.5 | 91.1
CC1=CC(=O)OC1C/C=C(\C)CCC1[C@@]2(C)CCC[C@@](C)(C(=O)O)C2CC[C@@]1(C)O (some centres not stated) | 16.5 | 38.8 | 41 | 32.2 | 53.6 | 26.1 | 32.9 | 52.7 | 70.2 | 114% | 33.2% | 24.3% | 42.8 | 111 | 75.5% | 98.1 | 107% | 56% | 38.5 | 91.8
